We go through 28 compounds from PubChem BioAssay (Tox21).

SMILES strings stand for the structures. Results filed as inconclusive are left out. Values without a mark were called inactive. Calls of active or inactive are those of the source. Unless noted, the call rests on the fitted dose curve; in most records, active means well fitted curve in the direction sought with a large enough effect in the repeat runs; inconclusive means weak or mixed curves; inactive means no such curve, though single readings can be large; an effect the other way counts as inactive or inconclusive.

A short description of experiment [1]: qHTS assay to identify small molecule antagonists of the retinoid-related orphan receptor gamma (ROR-gamma) signaling pathway - cell viability counter screen (AID 1159520). Further: on the % scale 0 is the no-effect control and ±100 the full control effect; nearly all actives have a fitted effect of over 50% in size. A digest of the protocol:
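Tet-on ROR gamma CHO cells (1,000/well) were plated 4 hr, given compounds in DMSO for 2 hr at 37 C, then induced with 1 uM final doxycycline for 16 hr. Viability was read as ATP by CellTiter-Glo luminescence after 30 min.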

In experiment [2] the target is Nuclear receptor ROR-gamma (Homo sapiens) (UniProt P51449). Description: qHTS assay to identify small molecule antagonists of the retinoid-related orphan receptor gamma (ROR-gamma) signaling pathway (AID 1159521; further: nearly all actives have a fitted effect of over 50% in size; further: potency means the concentration at half of the fitted maximal effect;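 on activity change, negative = inhibition: CHO cells with doxycycline inducible ROR-gamma driving an RORE luciferase reporter; top concentration of the series differs between compounds; on the % scale 0 is the no-effect control and ±100 the full control effect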). A digest of the protocol:
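CHO Tet-on RORγ, RORE-luc reporter. Cpd 2 h pre-incubation, then dox hyclate 1 uM final, 16 h, 37 C/5% CO2. ONE-Glo luminescence; decrease = antagonist.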
(In general: In qHTS, concentration-response curves come from the screen itself.)

Experiment [3] in a line: qHTS assay to identify small molecule agonists of the AP-1 signaling pathway - cell viability counter screen (AID 1159525; calls by dose curve; further: nearly all actives have a fitted effect of over 55% in size). In a few lines: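 Each titration point was normalised to DMSO and tetra n-octyl ammonium bromide controls. The read was Cell Titer Glo luminescence after 30 min at RT, following 5 h compound exposure of ME-180 AP-1-bla cells at 37 °C.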
Experiment [4] is described as follows: qHTS assay to identify small molecule agonists of the AP-1 signaling pathway (AID 1159526; calls by dose curve; further: on the % scale 0 is the no-effect control and ±100 the full control effect).
Experiment [5] concerns the target Retinoic acid receptor RXR-alpha (Homo sapiens) (UniProt P19793). Nature of the experiment: qHTS assay to identify small molecule agonists of the RXR signaling pathway (AID 1159527; calls by dose curve; further: on the % scale 0 is the no-effect control and ±100 the full control effect; nearly all actives have a fitted effect of over 35% in size). A digest of the protocol:
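Read-out: beta-lactamase FRET ratio (405 nm excitation, 460 and 530 nm emission) after 2 hr substrate loading at room temperature. Cells were RXR-alpha-UAS-bla HEK 293T treated with compounds for 16 hr in 2% charcoal-stripped FBS medium.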

Experiment [6] can be described thus: qHTS assay to identify small molecule antagonists of the retinoid acid receptor (RAR) signaling pathway - cell viability counter screen (AID 1159551). Further: on the % scale 0 is the no-effect control and ±100 the full control effect; nearly all actives have a fitted effect of over 35% in size. A digest of the protocol:
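Cytotoxicity counter screen: ATP content quantified by CellTiter-Glo luminescence in C3RL4 cells treated 6 hr at 37 C with compound and retinol (1 uM final). Cells plated at 1,000/well and cultured overnight before dosing.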

Experiment [7] can be described thus: qHTS assay to identify small molecule agonists of the RXR signaling pathway - cell viability counter screen (AID 1159529). Further: series mostly up to about 77 µM; on the % scale 0 is the no-effect control and ±100 the full control effect; nearly all actives have a fitted effect of over 50% in size. In a few lines:
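HEK 293T RXRa-bla cells, 2% CS-FBS; 5 h settle; cpd 16 h 37 C, 5% CO2; CellTiter-Glo 30 min RT, luminescence. Tetraoctyl ammonium bromide as positive control.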

The nature of experiment [8]: qHTS assay to identify small molecule antagonists of the retinoic acid receptor (RAR) signaling pathway (AID 1159552; further: on the % scale 0 is the no-effect control and ±100 the full control effect; nearly all actives have a fitted effect of over 50% in size). A digest of the protocol:
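Cells of the C3RL4 line were seeded, incubated overnight, then dosed with compounds in DMSO followed immediately by retinol (1 uM final). Six hours later luciferase detection reagent went in; signal was measured after 30 min at RT.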

Chain of Retinoic acid receptor RXR-alpha (Homo sapiens) (P19793 whole entry, looked up): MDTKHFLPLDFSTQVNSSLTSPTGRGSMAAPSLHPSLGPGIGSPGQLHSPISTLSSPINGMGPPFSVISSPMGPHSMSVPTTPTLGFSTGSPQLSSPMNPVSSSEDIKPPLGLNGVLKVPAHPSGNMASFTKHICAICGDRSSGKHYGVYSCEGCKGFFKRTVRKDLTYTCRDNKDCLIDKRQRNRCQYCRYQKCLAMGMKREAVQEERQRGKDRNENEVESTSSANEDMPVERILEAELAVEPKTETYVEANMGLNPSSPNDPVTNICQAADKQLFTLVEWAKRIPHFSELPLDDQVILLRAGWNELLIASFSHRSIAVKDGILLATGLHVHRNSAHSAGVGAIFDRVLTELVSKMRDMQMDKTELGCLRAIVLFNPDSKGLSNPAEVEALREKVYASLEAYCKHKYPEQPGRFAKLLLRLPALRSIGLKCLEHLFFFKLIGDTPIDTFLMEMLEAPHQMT

Consider `CC(C)(C)c1cc(CCC(=O)OCCSCCOC(=O)CCc2cc(C(C)(C)C)c(O)c(C(C)(C)C)c2)cc(C(C)(C)C)c1O`, for which the Potency entry in experiment [1], in experiment [2], in experiment [3], in experiment [4], in experiment [5] and in experiment [6] was “inactive” in each case.

On to `CC(C=O)c1ccccc1` (stereo not drawn), for which the Potency entry in experiment [1], in experiment [2], in experiment [3], in experiment [4], in experiment [5] and in experiment [7] was “inactive” throughout. Also, the Potency result in experiment [6] and in experiment [8] was “inactive” each time.

With `O=C(O)CN(CCCN(CC(=O)O)CC(=O)O)CC(=O)O`, the activity, negative = cytotoxicity in experiment [1] was 3.4% [at 19 µM]. Moreover, the activity change, negative = inhibition in experiment [2] was -18.7% [at 19 µM]. For the same compound, the viability change, negative = cytotoxic in experiment [3] was -3.53% [at 15.8 µM]. For the same compound, the results for the activation in experiment [4] and in experiment [5] were 3.51% [at 15.8 µM] and 0.262% [at 15.8 µM], respectively. In experiment [6], the activity change, negative = cytotoxicity is 0.537% [at 19 µM].

In the case of `Nc1cccnc1N`, the Potency entry in experiment [1], in experiment [2], in experiment [3], in experiment [4], in experiment [5] and in experiment [7] was “inactive” throughout. The Potency result in experiment [6] and in experiment [8] was “inactive” in each case.

`C1=CCCC1`: the Potency entry in experiment [1], in experiment [2], in experiment [3], in experiment [4], in experiment [5] and in experiment [7] was “inactive” in each case. Moreover, the Potency result in experiment [6] and in experiment [8] was “inactive” each time.

For the compound `Brc1cc(Br)cc(Br)c1`, the Potency result in experiment [1], in experiment [2], in experiment [3], in experiment [4], in experiment [7] and in experiment [6] was “inactive” each time.

In the case of `CC1CCC(C(C)(C)O)CC1` (stereo not drawn), the Potency entry in experiment [1], in experiment [2], in experiment [3], in experiment [4], in experiment [5] and in experiment [7] was “inactive” each time. The Potency result in experiment [6] is “inactive”.

Turning to `Clc1cccc(Cl)n1`, the Potency result in experiment [1], in experiment [2], in experiment [3], in experiment [5], in experiment [7] and in experiment [6] was “inactive” throughout.

As for `CSc1ccc(O)cc1C`, the Potency result in experiment [1] is “inactive”.

Turning to `CCOC(=O)[C@H](C)O`, the Potency result in experiment [1], in experiment [2], in experiment [3], in experiment [4], in experiment [5] and in experiment [6] was “inactive” each time. Besides, the Potency entry in experiment [8] is “inactive”.

With `Cc1c[nH]c(=O)[nH]c1=O`, the Potency result in experiment [1], in experiment [2], in experiment [3], in experiment [4], in experiment [7] and in experiment [6] was “inactive” in each case. For the same compound, the Potency result in experiment [8] was “inactive”.

`Cc1cccc2c1ccc1ccccc12`: the Potency entry in experiment [1], in experiment [2], in experiment [3], in experiment [4], in experiment [5] and in experiment [6] was “inactive” throughout. In addition, in experiment [8], the Potency result is “inactive”.

In the case of `CCN(CCC#N)c1ccc(N=Nc2ccc([N+](=O)[O-])cc2)cc1`, the Potency entry in experiment [1], in experiment [2], in experiment [3], in experiment [4], in experiment [5] and in experiment [7] was “inactive” each time. Also, the Potency entry in experiment [8] was “inactive”.

On to `C=COCCCC`, for which the Potency result in experiment [1], in experiment [2], in experiment [3], in experiment [4], in experiment [7] and in experiment [6] was “inactive” throughout. For the same compound, in experiment [8], the Potency entry is “inactive”.

For the compound `CC(C)=CCC[C@H](C)CC=O`, the Potency result in experiment [1], in experiment [2], in experiment [3], in experiment [4], in experiment [5] and in experiment [7] was “inactive” in each case. Also, the Potency entry in experiment [6] is “inactive”.

As for `C/C(=N\[Si](C)(C)C)O[Si](C)(C)C`, the Potency result in experiment [1], in experiment [2], in experiment [3], in experiment [4], in experiment [5] and in experiment [7] was “inactive” in each case. Besides, the Potency result in experiment [6] was “inactive”.

For the compound `O=C(NCc1ncc(C(F)(F)F)cc1Cl)c1c(Cl)cccc1Cl`, the Potency result in experiment [1], in experiment [3], in experiment [4] and in experiment [6] was “inactive” each time. Moreover, the Potency in experiment [2] is 12.2 µM (active).

As to `Cc1ccc2sc3cccc(C)c3c2c1`, the Potency result in experiment [1], in experiment [2], in experiment [3], in experiment [4], in experiment [5] and in experiment [6] was “inactive” each time.

In the case of `CN1CCN(C)CC1`, the Potency entry in experiment [1], in experiment [2], in experiment [3], in experiment [5], in experiment [7] and in experiment [6] was “inactive” each time. In addition, in experiment [8], the Potency entry was “inactive”.

Consider `CC1(C)[C@H](C(=O)OCc2cccc(Oc3ccccc3)c2)[C@@H]1C=C(Cl)Cl`, for which the Potency result in experiment [1], in experiment [2], in experiment [3], in experiment [4], in experiment [5] and in experiment [7] was “inactive” throughout. In addition, the Potency result in experiment [6] is “inactive”.

As to `CCC(=O)OC/C=C(\C)CCC=C(C)C`, the Potency entry in experiment [1], in experiment [2], in experiment [3], in experiment [4], in experiment [5] and in experiment [6] was “inactive” throughout.

Turning to `Cc1ccc(N=Nc2c(O)ccc3ccccc23)c(C)c1`, the Potency entry in experiment [1], in experiment [2], in experiment [3], in experiment [4], in experiment [7] and in experiment [6] was “inactive” in each case. Moreover, the Potency result in experiment [8] was “inactive”.

On to `O=C1c2ccccc2C(=O)c2c(Cl)cccc21`, for which the Potency entry in experiment [1], in experiment [2], in experiment [3], in experiment [4], in experiment [5] and in experiment [6] was “inactive” throughout. The Potency result in experiment [8] is “inactive”.

For the compound `Cc1cccc(C)c1C`, the Potency entry in experiment [1], in experiment [2], in experiment [3], in experiment [4], in experiment [5] and in experiment [7] was “inactive” each time. Besides, in experiment [6], the Potency entry is “inactive”.

As to `CC(CC(C)(C)C)CC(C)(C)CC(C)(C)C` (stereo not drawn), the Potency entry in experiment [1], in experiment [2], in experiment [3], in experiment [4], in experiment [7] and in experiment [6] was “inactive” throughout.

For the compound `Nc1ccc(F)c([N+](=O)[O-])c1`, the Potency entry in experiment [1], in experiment [2], in experiment [3], in experiment [4], in experiment [5] and in experiment [7] was “inactive” in each case. Moreover, in experiment [6], the Potency entry is “inactive”.

As to `CCCCCCCCCCCCS(=O)(=O)Cl`, in experiment [1], the activity, negative = cytotoxicity was -7.74% [at 19 µM]. In addition, in experiment [2], the activity change, negative = inhibition is 0.574% [at 19 µM]. Further, the viability change, negative = cytotoxic in experiment [3] was -17.5% [at 15.8 µM]. Moreover, the activation in experiment [4] is -7.42% [at 15.8 µM]; in experiment [5], -13.1% [at 15.8 µM]. Besides, the activity change, negative = cytotoxicity in experiment [6] is 0.197% [at 19 µM]. For the same compound, the activity, negative = inhibition in experiment [8] is -0.011% [at 19 µM].

Consider `C/C=C/C(=O)C1=C(C)C=CCC1(C)C`, for which the Potency entry in experiment [1], in experiment [2], in experiment [3], in experiment [4], in experiment [5] and in experiment [6] was “inactive” throughout.
